The full list was thinned out, with hits kept by preference.
IDE exosite inh: exo-site inhibitors of human IDE, primary screen, biochemical, fluorescence anisotropy, probe displacement. Insulin-degrading enzyme (Homo sapiens), P14735. purified IDE, FL-6b probe fluorescence polarization; stronger effect = lower value. z-score at 20 µM. 17,000 tested, 6.3% active;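 active = z-score of -3 or lower, meaning strong loss of probe binding signal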;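 note: His-tagged human IDE residues 42-1019 made in E. coli with 30 nM FL-6b probe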
* = called active by the depositor.

SMILES	IDE exosite inh
O=C(Nc1ccccc1F)N1CCCCN2[C@H](C1)[C@@H](c1ccc(-c3cccnc3)cc1)[C@@H]2CO	-1.4
CCC(=O)N1CC(=O)N2[C@@H](CO)[C@@H](c3ccc(C#Cc4cccnc4)cc3)[C@@H]2C1	2
OC[C@H]1[C@H](c2ccc(-c3ccccc3)cc2)[C@H]2CN(CCC(F)(F)F)CCCCN21	0.51
Cc1ccccc1S(=O)(=O)N1CCCCN2[C@H](CO)[C@H](c3ccc(-c4cncnc4)cc3)[C@H]2C1	5.4
CCC(=O)N1CC(=O)N2[C@@H](CO)[C@@H](c3ccc(-c4ccccc4F)cc3)[C@@H]2C1	-5.6*
O=C1CN(Cc2ccc(F)cc2)C[C@H]2[C@H](c3ccc(-c4ccccc4F)cc3)[C@@H](CO)N12	-1.2
CC(C)[C@@H]1C/C=C\CCNC(=O)[C@H](C)CC(=O)N1	2
CN(C)CC(=O)N1CC(=O)N2[C@@H](CO)[C@H](c3ccc(-c4ccc(C#N)cc4)cc3)[C@@H]2C1	2.8
COc1cccc(-c2ccc([C@@H]3[C@@H](CO)N4CCCCN(CC5CC5)C[C@H]34)cc2)c1	-1.8
O=C(C1CCCCC1)N1CC(=O)N2[C@H](CO)[C@@H](c3ccc(-c4cccnc4)cc3)[C@@H]2C1	-5.1*
CN1C(=O)c2cc(NS(C)(=O)=O)ccc2OC[C@@H]2O[C@H](CC(=O)NCc3ccccc3)CC[C@@H]21	-2.5
COCC(=O)NC[C@H]1N[C@H](CO)[C@H]1c1ccc(C2=CCCCC2)cc1	2.7
CCc1sc(N2[C@H](C#N)[C@H](c3ccccc3-c3ccccc3)[C@H]2CO)nc1C	-0.55
O=C(c1ccc2c(c1)OCO2)N1CC(=O)N2[C@H](C1)[C@H](c1ccc(-c3ccccc3)cc1)[C@@H]2CO	3.5
CCCC#Cc1ccc([C@H]2[C@H]3CN(C(=O)CN4CCOCC4)CC(=O)N3[C@H]2CO)cc1	4.6
O=C(c1ccncc1)N1C[C@H]2[C@@H](c3ccccc31)[C@@H](CO)N2Cc1ccccc1F	1.8
COCC(=O)N1CC(=O)N2[C@H](C1)[C@H](c1ccc(-c3ccccc3F)cc1)[C@@H]2CO	0.35
Cc1cccc(S(=O)(=O)N2C[C@@H]3N[C@H](C2)C3c2ccc(-c3cncnc3)cc2)c1 (stereo partly specified)	0.092
COc1ccccc1-c1cnc2c(c1)C(=O)N([C@H](C)CO)C[C@@H](C)[C@H](CN(C)C(=O)CC1CC1)O2	-1.2
O=C(C1CCCCC1)N1CC(=O)N2[C@H](C1)[C@H](c1ccc(-c3ccccc3F)cc1)[C@@H]2CO	-0.71
CCCN(C)C[C@H]1OCCCC[C@@H](C)Oc2ccc(NC(=O)CCCN(C)C)cc2C(=O)N([C@@H](C)CO)C[C@H]1C	0.8
O=C(c1ccccc1)N1CC(=O)N2[C@@H](CO)[C@H](c3ccc(-c4ccccc4)cc3)[C@@H]2C1	-2.6
CC(=O)N1CC(=O)N2[C@H](CO)[C@H](c3ccc(-c4ccc(C(=O)N(C)C)cc4)cc3)[C@@H]2C1	2.4
CCN1CC(=O)N2[C@H](C1)[C@H](c1ccc(-c3ccccc3F)cc1)[C@@H]2CO	-0.57
COc1ccc(C#Cc2ccc([C@H]3[C@H](CO)N4C(=O)CN(C(=O)c5ccncc5)C[C@@H]34)cc2)cc1	1.4
SMILES	IDE exosite inh
CN1C(=O)c2cc(NC(=O)Nc3ccccc3Cl)ccc2OC[C@H]2O[C@H](CC(=O)O)CC[C@H]21	-0.35
CCC(=O)N1[C@@H](CO)[C@@H](c2ccc(-c3cccc(F)c3)cc2)[C@@H]1CN(C)C(C)=O	0.53
CCc1cnc(N2[C@H](CO)[C@@H](c3ccccc3-c3ccccc3C)[C@@H]2C#N)s1	-1.2
Cc1ccc(-c2ccc([C@@H]3[C@@H](CO)N4C(=O)CN(C(=O)CN5CCOCC5)C[C@@H]34)cc2)cc1	-1.4
COc1ccc(C#Cc2ccc([C@H]3[C@@H](CO)N4CCCCN(Cc5ccncc5)C[C@H]34)cc2)cc1	3.5
CCC(=O)N1CCCCN2[C@H](CO)[C@H](c3ccc(C#Cc4ccccc4)cc3)[C@H]2C1	-4.7*
CC(=O)NC[C@H]1[C@H](c2ccc(-c3ccccc3F)cc2)[C@H](CO)N1C(C)=O	3.9
O=C(c1cccc(F)c1)N1CC(=O)N2[C@H](C1)[C@H](c1ccc(-c3cccnc3)cc1)[C@@H]2CO	2.2
COCC#Cc1ccc([C@H]2[C@@H](CO)N3CCCCN(S(=O)(=O)c4ccccc4F)C[C@H]23)cc1	0.25
COc1ccc(C#Cc2ccc([C@H]3[C@@H](CO)N4C(=O)CN(C(=O)C5CCOCC5)C[C@@H]34)cc2)cc1	4.3
O=C(NC1CCCC1)N1CC(=O)N2[C@H](CO)[C@H](c3ccc(-c4cccnc4)cc3)[C@@H]2C1	-3.4*
O=C(C1CCC1)N1CC(=O)N2[C@H](C1)[C@@H](c1ccc(Br)cc1)[C@@H]2CO	0.91
O=C(NCC[C@@H]1CC[C@H](NS(=O)(=O)Cc2ccccc2)[C@@H](CO)O1)C1CCCCC1	1.2
N#C[C@@H]1[C@@H](c2ccccc2-c2ccccc2F)[C@@H](CO)N1C(=O)c1ccccn1	2
CC(C)CC#Cc1ccc([C@H]2[C@H](CO)N3C(=O)CN(C(=O)c4ccccn4)C[C@@H]23)cc1	0.58
CO[C@@H](CN(C)Cc1cc(F)ccc1F)[C@@H](C)CN([C@H](C)CO)S(=O)(=O)c1ccc(C)cc1	0.99
CN(C)CC(=O)N1[C@H](C#N)[C@H](c2ccc(-c3ccccc3F)cc2)[C@@H]1CO	-1.6
CCCC#Cc1ccc([C@H]2[C@@H](CO)N3C(=O)CN(C(=O)Cc4cccnc4)C[C@H]23)cc1	-3
Cc1ccccc1-c1ccc([C@@H]2[C@H](CO)N3C(=O)CN(C(=O)c4cccnc4)C[C@@H]23)cc1	-7.2*
Cc1cccc(-c2ccc([C@@H]3[C@H](CO)N4CCCCN(S(=O)(=O)c5ccccc5F)C[C@@H]34)cc2)c1	-22*
O=C(Nc1ccccc1F)N1CCCCN2[C@H](CO)[C@H](c3ccc(C#Cc4ccccc4)cc3)[C@@H]2C1	-1.7
O=C(c1cnccn1)N1CC(=O)N2[C@@H](CO)[C@H](c3ccc(-c4cccc(F)c4)cc3)[C@@H]2C1	-2.3
O=C(C1CCOCC1)N1CC(=O)N2[C@@H](CO)[C@@H](c3ccc(C#CCc4ccccc4)cc3)[C@@H]2C1	-1.1
COCC(=O)N1CCCCN2[C@H](C1)[C@H](c1ccc(-c3ccc(OC)cc3)cc1)[C@@H]2CO	-0.9
O=C(C1CCC1)N1CCCCN2[C@H](C1)[C@@H](c1ccc(C#CC3(O)CCCC3)cc1)[C@@H]2CO	-1.1
SMILES	IDE exosite inh
COc1cccc(C#Cc2ccc([C@H]3[C@@H](CO)N4C(=O)CN(C(=O)C5CC5)C[C@@H]34)cc2)c1	-4.9*
Cn1cnc(S(=O)(=O)N2CCCCN3[C@H](CO)[C@H](c4ccc(-c5ccccc5F)cc4)[C@H]3C2)c1	-4.6*
CCC(=O)N1CCCCN2[C@@H](CO)[C@H](c3ccc(C#Cc4ccccc4)cc3)[C@@H]2C1	-9.4*
CC(=O)N1[C@H](CN(CC(C)C)C(=O)c2ccccn2)[C@H](c2ccccc2)[C@@H]1CO	0.92
Cc1ccccc1-c1ccc([C@@H]2[C@H]3CN(C(=O)Cc4ccccn4)CC(=O)N3[C@H]2CO)cc1	-18*
O=C(NC1CCCC1)N1CCCCN2[C@H](C1)[C@@H](c1ccc(-c3cncnc3)cc1)[C@@H]2CO	3.6
COc1ccccc1-c1ccccc1[C@H]1[C@@H](C#N)N(C(=O)C2CCC2)[C@H]1CO	0.26
O=C(C1CC1)N1CC(=O)N2[C@H](C1)[C@@H](c1ccc(-c3ccccc3F)cc1)[C@@H]2CO	-8.1*

Bioassay records as filed in PubChem BioAssay.
